Hits are enriched below; roughly 2.1% of the tested compounds scored in any of these assays.
PAX8 reporter: inhibitors of PAX8-driven TPO luciferase reporter, primary screen, RMG-I cells, single concentration | SteadyGlo, 24 h | inhibition, % at 12.6 µM | 360,000 compounds, 1.2% hits | AID 652154, 2013;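 active = mean replicate inhibition at least 60% with every replicate also reaching 60%; inconclusive = only one of the two criteria is met; inactive = mean below 60% and not all replicates reaching 60%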;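 also: luciferase light reporting Pax8 driven TPO promoter activity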
Shn3 inh set2: reduction of Shn3 3'UTR firefly luciferase signal, primary screen, Schnurri-3 inhibitor project, cell-based, Clone20 osteoblasts, set 2. AID 588674, 2011. Clone20 osteoblast Shn3 3'UTR firefly luciferase, 24 h. 360,000 compounds, 0.52% hits. inhibition, % at 12.5 µM;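 active = mean inhibition of at least 75% with every replicate also reaching 75%; inconclusive = mean inhibition at least 75% but some replicate below; inactive = mean inhibition below 75%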
MITF TRPM1 inh: inhibitors of MITF-dependent TRPM1 promoter reporter, primary screen, cell-based, SK-MEL-5, single point, luciferase; SK-MEL-5 TRPM1 promoter luciferase, 24 h; inhibition, % at 12.5 µM; 330,000 compounds, 0.83% hits; AID 488899, 2010;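 active = mean inhibition across replicates of 60% or more, whatever share of single replicates reaches that level; inconclusive = some that reach 60%, reason not given; inactive = mean inhibition across replicates below 60%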
EBV LMP1 NFkB: EBV LMP1-driven NF-kappaB luciferase reporter inhibitors, primary screen, cell-based, luminescence, single point | LMP1-induced NF-kappaB luciferase reporter cells | inhibition, % at 12.5 µM | 350,000 compounds, 0.69% hits | AID 504558, 2011; in the data active = inhibition above about 41%; inconclusive = no clear call, values can overlap the other calls
aSyn 5UTR inh: MLPCN primary screen, SNCA 5' untranslated region; alpha-synuclein 5'UTR reporter, inhibitor activity; inhibition, % (tested at 7.5 µM); 300,000 compounds, 0.82% hits; in the data active = inhibition above about 60%; inconclusive = no clear call, values can overlap the other calls;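 also: H4 neuroglioblastoma cells stably carrying SNCA 5'UTR luciferase fusion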
A number is an active result; i = inactive; ? = inconclusive; nt = not tested or not shown; ! = not active in a repeat.

SMILES	PAX8 reporter	Shn3 inh set2	MITF TRPM1 inh	EBV LMP1 NFkB	aSyn 5UTR inh
Cc1ccc(S(=O)(=O)NCCC(=O)Nc2nnc(C3CC3)s2)cc1C	nt	i	i	i	i
COc1ccc(NC(=O)/C(C#N)=C/c2cc(C)n(-c3ccc(N4CCOCC4)c([N+](=O)[O-])c3)c2C)cc1	i	i	i	44	i
Cc1cnc(NC(=O)C2COc3ccccc3O2)s1 (stereo not drawn)	nt	i	i	i	71
C[C@H](O)C#Cc1ccc([C@H]2[C@@H](CO)N3CCCCN(S(=O)(=O)Cc4ccccc4)C[C@@H]23)cc1	i	nt	nt	nt	nt
Cc1noc(C)c1S(=O)(=O)N(C)C[C@@H]1Oc2ccc(NC(=O)Nc3ccccc3)cc2C(=O)N([C@@H](C)CO)C[C@@H]1C	i	nt	nt	nt	nt
Cc1nc2ccccc2nc1Nc1cccc(Cl)c1	i	i	i	i	i
Cc1cccc(S(=O)(=O)N2CC[C@@H]3[C@H](CO)N(C)c4ccc(-c5ccc(C#N)cc5)cc4[C@@H]32)c1	89	nt	nt	nt	nt
COc1ccc2c(c1)C=C(CN1CCC(CO)(CCc3ccccc3)CC1)CO2	i	i	i	i	i
COc1ccc(C(C)=O)cc1COC(=O)c1ccc(S(=O)(=O)N(C)C)cc1	i	i	i	i	i
CC(C)CN(C(=O)COC(=O)C12CC3CC(CC(C3)C1)C2)c1c(N)n(Cc2ccccc2)c(=O)[nH]c1=O	i	i	88	i	i
COc1cccc(C#Cc2ccc3c(c2)[C@@H]2[C@@H](CCN2C(=O)CC2CC2)[C@@H](CO)N3)c1	i	nt	nt	nt	nt
N#C/C(=C/c1ccc(N2CCOCC2)o1)c1ccc(Br)cc1	nt	i	i	i	i
CCn1c(Cl)c(C=O)s/c1=N\S(=O)(=O)c1ccccc1	i	99	98	i	i
CC(C)[N+](C)(CCOC(=O)C1c2ccccc2Oc2ccccc21)C(C)C	i	i	i	80.9	i
Oc1cccc2ccc(Nc3ccccn3)nc12	nt	i	86	75	98
O=C1CCCCC1Nc1ccc(Cl)cc1 (stereo not drawn)	i	i	i	i	nt
COc1cc(OC)c(OC)cc1/C=N/NC(=O)c1cc(-c2cccn2C)n[nH]1	i	i	i	i	i
O=C(N/N=C/c1cc([N+](=O)[O-])ccc1O)c1cccc2cc[nH]c12	i	i	74	i	68
O=c1c2ccccc2c(C=Nc2ccc(S(=O)(=O)Nc3ncccn3)cc2)c(O)n1-c1cccc(Cl)c1	i	nt	nt	nt	i
O=C(C=Cc1ccccc1)CC(c1ccccc1)N1CCOCC1 (stereo not drawn)	i	i	76	i	nt
CC(=O)SC(C[N+](=O)[O-])c1cn(C(C)=O)c2ccccc12 (stereo not drawn)	nt	i	106	i	i
Cn1cccc1/C=N/n1c(-c2ccc(Cl)cc2Cl)n[nH]c1=S	nt	i	i	84	i
O=C(N/N=C/c1cccc([N+](=O)[O-])c1)c1cccc2cc[nH]c12	i	i	i	i	i
O=c1cc(-c2ccccc2)[nH]n1-c1nc2ccccc2[nH]1	nt	i	i	i	i
CC(=O)OCCCNc1cc(Sc2nc3ccccc3s2)c2nonc2c1[N+](=O)[O-]	nt	101	i	i	i
SMILES	PAX8 reporter	Shn3 inh set2	MITF TRPM1 inh	EBV LMP1 NFkB	aSyn 5UTR inh
COc1cc(O)ccc1/C=N/NC(=O)c1ccc([N+](=O)[O-])cc1	i	i	i	i	i
CCN(CC)c1ccc(/C=N/NC(=O)c2ccco2)cc1	i	i	i	i	i
Cc1ccc(C(=O)Nc2cnc3ccccc3c2)cc1	90.3	86.4	84.4	78.6	103.5
COc1ccccc1CNS(=O)(=O)c1ccc(-c2cc(C)no2)cc1	i	i	i	i	80
Cc1ccc(C(=O)CN(CCC(=O)O)S(=O)(=O)c2ccc([N+](=O)[O-])cc2)cc1	i	i	i	i	nt
CC(Cc1cccs1)NC(=S)Nc1ccc(F)cc1 (stereo not drawn)	i	i	i	i	i
CN(C)CC(C(=O)c1ccccc1)c1ccccc1 (stereo not drawn)	nt	95	91	78	i
O=C(N/N=C/c1cccs1)c1cc(-c2ccncc2)nc2ccccc12	i	i	i	i	61.9
NNC(=O)c1cn2ccccc2n1	nt	i	i	i	i
CCOc1ccccc1NC(=O)C1CCCN(S(=O)(=O)c2ccc(OC)c(C)c2)C1 (stereo not drawn)	nt	i	i	i	i
C[C@H](CO)N1C[C@H](C)[C@@H](CN(C)C(=O)Nc2ccnc(N3CCOCC3)c2)OCc2cnnn2CCCC1=O	91!	i	nt	i	nt
CCC1(CC)C(=O)C2=C3C1[C@H](C(=O)OC)C=C(C(=O)OC)C[C@H]3n1c(=O)n(C)c(=O)n1[C@H]2C (stereo partly drawn)	i	i	i	i	i
CO[C@@H]1CN(C)C(=O)c2cc(NC(C)=O)ccc2OC[C@@H](C)N(Cc2ccc(-c3ccccn3)cc2)C[C@H]1C	i	nt	nt	nt	nt
CCC(=O)c1cn(CC(=O)Nc2cccc(OC)c2)c2ccccc12	i	i	i	i	i
O=C(CSC1=NS(=O)(=O)c2ccccc21)Nc1ccccc1	i	i	i	i	i
CC1CCN(C(=O)Nc2ccc3nsnc3c2)CC1	nt	i	i	i	i
Cc1cc(C(=O)OCC(=O)NCc2ccco2)c(C)n1-c1ccc(F)cc1	nt	i	i	i	80.4
COc1nn(-c2ccccc2)c(=O)c(Cl)c1Cl	117	i	84	i	i
COc1ccc(C(=O)/C(C#N)=N/Nc2ccccc2[N+](=O)[O-])cc1	i	i	i	i	i
Cc1ccc(CN=C(N)Nc2nc(C)cc(C)n2)cc1	i	i	i	i	117
CN(CC(=O)Nc1ccccc1C(F)(F)F)C(=O)CSc1nc(N)cc(N)n1	i	i	i	i	nt
Cc1cc(C)nc(Nc2nc3ccccc3o2)n1	i	i	i	i	i
CSc1ccc(/C=N/n2c(C3CCCCC3)n[nH]c2=S)cc1	i	i	i	i	i
C[C@H](CO)N1C[C@H](C)[C@H](CN(C)Cc2ccc(C(F)(F)F)cc2)OCCCC[C@H](C)Oc2ccc(NC(=O)CCC(F)(F)F)cc2C1=O	77	nt	nt	nt	nt
COc1ccc(C(=O)CN(CCC(=O)O)S(=O)(=O)c2ccc([N+](=O)[O-])cc2)cc1	i	i	i	61	nt
O=C1c2ccc3c4c(ccc(c24)C(=O)N1c1cccc(O)c1)C(=O)N(c1cccc(O)c1)C3=O	i	nt	100	i	68
O=C(N/N=C/c1ccc(Br)s1)c1ccc([N+](=O)[O-])cc1	i	i	i	i	84
COc1ccc(S(=O)(=O)N2CC[C@@H]3[C@H](CO)Nc4ccc(-c5ccc(C#N)cc5)cc4[C@@H]32)cc1	i	nt	nt	nt	nt

Screening data from PubChem.
